A number with no mark means an inactive call.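 How the source made its calls: active means compounds whose dose series gives a full or clear partial fitted curve of increased nuclear translocation; inconclusive means weak partial curve or effect only at the top dose; inactive means no dose-dependent translocation response.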
target: Glucocorticoid receptor (Homo sapiens) (UniProt P04150); experiment: GR-GFP Redistribution (AID 450); conditions: U2OS GR-GFP nuclear translocation, laser cytometry, 2 h
Description: NIH Molecular Libraries Screening Centers Network [MLSCN]
NIH Chemical Genomics Center [NCGC]
The glucocorticoid receptor (GR) Redistribution assay (BioImage) enables the visualization of GR cytoplasmic to nuclear translocation by the use of a GR-GFP fusion. GR is normally cytosolic, however ligands such as dexamethasone, cause nuclear translocation where the protein binds to response elements and interacts with various co-factors to modulate transcription. Because both functional agonists and antagonists can induce nuclear translocation, this assay can detect ligands regardless of their effects on gene expression. GR-GFP expressing U20S cells were used here. Dexamethasone was the positive control for translocation and data normalization. Detection of nuclear translocation was performed in 1536-well plates using the Acumen laser scanning plate cytometer (TTP LabTech). Validation of this assay and a detailed protocol have been described.
NCGC Assay Protocol Summary:
GR-GFP U2OS cells were maintained in DMEM with Glutamax and high glucose, 1% v/v penicillin-streptomycin, and 0.5 mg/mL Geneticin. For cell culture, 10% […] fetal bovine serum (FBS) was used (Invitrogen #26140-079). For cell plating 10% dextran, charcoal-stripped FBS (Hyclone SH30068.03) was used. U2OS cells were trypsin treated, suspended in medium, and passed through a 40 um basket filter. The cells were seeded at 600 cells/5 uL/well into clear-bottom black sided 1536-well plates and incubated for approximately 20 hrs, 37degC, 5%, CO2 in a tissue culture incubator. Twenty-three nL of compound was delivered by pin tool and the plates were incubated as above for 2 hrs. The compounds were tested as a 7-point titration ranging from 46 uM to 0.6 nM. The cells were fixed using the Kalypsys Washer/Dispenser station. The fixing protocol involved aspiration of the cell media, addition of 6 uL/well of PBS, aspiration of PBS, addition of 5uL/well of 100% methanol, aspiration of methanol, and addition of 3 uL/well PBS with 1.5 uM propidium iodide (PI). The plates were read by the Acumen Explorer using a 1 x 8 um scan of the whole well area. PI fluorescence triggered the collection of PI and GFP signals. A nuclei population was defined by a 10 to 100 um width and depth filter that eliminated small and large fluorescent particles. Two subpopulations of nuclei were then defined by peak intensity of GFP fluorescence to obtain translocated and untranslocated objects. The number of translocated objects was used for data normalization.
Keywords: NIH Roadmap, MLSCN, MLI, MLSMR, sOGT, qHTS, NCGC
Potency means the concentration at half of the fitted maximal effect.

Chain of Glucocorticoid receptor (Homo sapiens) (P04150 whole entry, looked up): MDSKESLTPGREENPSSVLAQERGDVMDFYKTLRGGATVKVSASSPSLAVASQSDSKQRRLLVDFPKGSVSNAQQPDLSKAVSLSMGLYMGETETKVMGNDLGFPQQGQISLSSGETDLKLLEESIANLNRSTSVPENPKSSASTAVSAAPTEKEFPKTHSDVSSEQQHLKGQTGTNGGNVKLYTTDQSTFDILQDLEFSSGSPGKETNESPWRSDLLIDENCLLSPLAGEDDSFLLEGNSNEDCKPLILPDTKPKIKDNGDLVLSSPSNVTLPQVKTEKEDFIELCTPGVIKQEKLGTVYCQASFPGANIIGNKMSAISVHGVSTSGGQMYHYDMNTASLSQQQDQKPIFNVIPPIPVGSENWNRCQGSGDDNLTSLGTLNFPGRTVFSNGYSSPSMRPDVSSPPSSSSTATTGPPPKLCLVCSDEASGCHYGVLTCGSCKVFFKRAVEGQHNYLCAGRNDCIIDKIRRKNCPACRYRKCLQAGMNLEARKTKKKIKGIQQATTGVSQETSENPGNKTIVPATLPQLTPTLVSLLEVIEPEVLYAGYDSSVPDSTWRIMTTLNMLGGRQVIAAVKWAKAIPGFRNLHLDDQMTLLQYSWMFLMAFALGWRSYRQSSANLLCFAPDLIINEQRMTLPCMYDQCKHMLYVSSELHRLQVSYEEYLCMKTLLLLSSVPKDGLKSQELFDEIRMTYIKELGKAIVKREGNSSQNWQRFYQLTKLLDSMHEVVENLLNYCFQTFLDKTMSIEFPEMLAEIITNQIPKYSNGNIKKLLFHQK

SMILES	Potency [µM]
C=C[C@@H]1CN2CC[C@@H]1C[C@H]2[C@H](O)c1ccnc2ccccc12	> 46
CCOC(=O)[C@]1(C#N)[C@@H]2C=CC(C(C)=O)=CN2[C@@H](C(N)=O)[C@@H]1c1ccsc1	> 20.6
OC1(c2ccc(F)cc2)CCNC1 (stereo not given)	> 20.6
CN1C[C@@H](CNC(=O)OCc2ccccc2)C[C@H]2c3cccc4c3c(cn4C)C[C@@H]21	> 46
CC(C)(C)NC[C@H](O)c1ccccc1Cl	> 46
C/C=C(\C)C(=O)O[C@@H]1C(C)=C2[C@H]([C@@H]1OC(=O)CCCCCCC)[C@@](C)(OC(C)=O)C[C@@H](OC(=O)CCC)[C@@]1(O)[C@H]2OC(=O)[C@]1(C)O	> 46
C=CCCN1C[C@@H]2C[C@H](C1)c1cccc(=O)n1C2	> 46
CCN(CC)CCN=Cc1c(O)n(CCc2ccccc2)c(=O)[nH]c1=O	> 20.6
CCCCCCn1c(O)c(C=Nc2c(C)n(C)n(-c3ccccc3)c2=O)c(=O)[nH]c1=O	> 20.6
CCCCNC(=O)Nc1ccc(C(O)(C(=O)OC)C(F)(F)F)cc1 (stereo not given)	> 20.6
CCCN1CCC[C@H](c2cccc(C#N)c2)C1	> 46
N[C@]1(C(=O)O)CC[C@@H](C(=O)O)C1	> 46
C[C@@]12CCC[C@](C)(C(=O)O)[C@@H]1CCc1ccc(O)cc12	> 46
CCN1C[C@@]2(COC(=O)c3ccccc3N3C(=O)C[C@H](C)C3=O)CC[C@H](OC)[C@@]34[C@@H]5CC6[C@@H](OC)C[C@@](O)([C@H]5[C@H]6OC)C(O)([C@@H]13)[C@@H](OC)[C@H]24	> 46
O=c1[nH]c(=O)n(Cc2ccco2)c(O)c1C=NCCN1CCOCC1	> 20.6
CCCCC1(CN2CCCC2=O)C(=O)NC(=O)NC1=O	> 20.6
COCCOC(=O)c1c(N)n(Cc2ccco2)c2nc3ccccc3nc12	> 20.6
CC[C@H]1CN2CC[C@@H]1C[C@@H]2[C@H](O)c1ccnc2ccccc12	> 46
CC(=O)CC(C)(C)n1c[n+](C)nn1	> 20.6
CCCSP1(=S)NCCCO1 (stereo not given)	> 20.6

SMILES	Potency [µM]
CCOC(C(=O)OCC(O)CN(CC)CC)(c1ccccc1)c1ccccc1 (stereo not given)	> 20.6
C[C@H]1CC[C@@H]2[C@@H](C)C(=O)O[C@H]3O[C@@]4(C)CC[C@@H]1[C@]32OO4	> 46
O=CN1C[C@H]2C[C@@H](C1)c1cccc(=O)n1C2	> 46
CCN(CC)c1ccc(N=Cc2c(O)n(-c3ccccc3C)c(=O)[nH]c2=O)cc1	> 20.6
O=C1C2CCN(CC2)[C@@H]1Cc1ccc2ccccc2c1O	> 20.6
CCN(CC)c1ncnc2c1ncn2[C@@H]1O[C@@H](COP(=O)(O)OP(=O)(O)C(Br)(Br)P(=O)(O)O)[C@H](O)[C@H]1O	> 46
CO[C@@H](C)[C@](O)(C(=O)OC1=CCN2CC[C@H](O)[C@H]12)C(C)C	> 46
C[C@@H](Cc1ccc2c(c1)OC(C(=O)O)(C(=O)O)O2)NC[C@H](O)c1cccc(Cl)c1	> 46
Cn1c(O)c(C=NC2CCN(Cc3ccccc3)CC2)c(=O)n(C)c1=O	> 20.6
CCCCSP1(=S)NCCCO1 (stereo not given)	> 20.6
NCC1(c2ccc3c(c2)OCCO3)CCCC1	> 20.6
CN1CCc2nc3sc(C#N)c(N)c3c(-c3cccs3)c2C1	> 20.6
COc1ccc2[nH]c3c(c2c1)CCN=C3C	> 20.6
COCCOC(=O)C1=C(N)Oc2c(c(=O)oc3ccccc23)[C@@]12C(=O)Nc1ccccc12	> 20.6
O=C1C[C@H]2OCCC=C3CN4CC[C@@]56c7ccccc7N1[C@@H]5[C@H]2[C@H]3C[C@@H]46	> 46
C/C(Cl)=C/CC1(CN2CCCC2=O)C(=O)NC(=O)NC1=O	> 20.6
CC[C@H](CO)NC(=O)[C@H]1C=C2c3cccc4[nH]cc(c34)C[C@H]2N(C)C1	> 46
C[C@H]1CCCC(=O)CCCCCc2cc(O)cc(O)c2C(=O)O1	> 20.6
Cc1c(N=Cc2c(O)n(CCc3ccccc3)c(=O)[nH]c2=O)c(=O)n(-c2ccccc2)n1C	> 20.6
C=C(C)[C@@H]1CN[C@H](C(=O)O)[C@H]1CC(=O)O	> 46

Reference: PubChem BioAssay (NCATS)
